Hits are enriched below; roughly 2.4% of the tested compounds scored in any of these assays.
POLK inh: qHTS for Inhibitors of Polymerase Kappa | DNA polymerase kappa (Homo sapiens), Q9UBT6 | purified Pol kappa, fluorescent DNA synthesis assay, 10 min | hit rate 0.53% among 400,000 | Potency, µM (top dose mostly 107 µM), hits mostly inhibitors | AID 588579, 2011
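Kinetic fluorescence readout at 0 and 10 min followed reaction start with substrate at 50 nM final. Beforehand, enzyme (10 nM Pol kappa) stood 15 min with compound at room temperature; buffer-only wells were negative controls.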
Pol beta inh: qHTS Assay for Inhibitors of DNA Polymerase Beta. P06746. Pol beta primer extension/strand displacement, fluorescence kinetic. Potency, µM (doses to about 114 µM), hits mostly inhibitors. hit rate 1.3% among 340,000. AID 485314, 2010
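10 nM enzyme + cpd, 15 min RT; start with substrate 50 nM final; read 0 min and after 10 min RT. Corrected, normalized data; 4-parameter Hill curve fit.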
POLI inh: qHTS for Inhibitors of Polymerase Iota; DNA polymerase iota (Homo sapiens), Q9UNA4; Pol iota fluorescent replication assay, 10 min; Potency, µM (top dose mostly 115 µM), usual class: inhibitors; hit rate 1% among 390,000; AID 588590, 2011
Target sequence (Q9UNA4 whole entry, looked up): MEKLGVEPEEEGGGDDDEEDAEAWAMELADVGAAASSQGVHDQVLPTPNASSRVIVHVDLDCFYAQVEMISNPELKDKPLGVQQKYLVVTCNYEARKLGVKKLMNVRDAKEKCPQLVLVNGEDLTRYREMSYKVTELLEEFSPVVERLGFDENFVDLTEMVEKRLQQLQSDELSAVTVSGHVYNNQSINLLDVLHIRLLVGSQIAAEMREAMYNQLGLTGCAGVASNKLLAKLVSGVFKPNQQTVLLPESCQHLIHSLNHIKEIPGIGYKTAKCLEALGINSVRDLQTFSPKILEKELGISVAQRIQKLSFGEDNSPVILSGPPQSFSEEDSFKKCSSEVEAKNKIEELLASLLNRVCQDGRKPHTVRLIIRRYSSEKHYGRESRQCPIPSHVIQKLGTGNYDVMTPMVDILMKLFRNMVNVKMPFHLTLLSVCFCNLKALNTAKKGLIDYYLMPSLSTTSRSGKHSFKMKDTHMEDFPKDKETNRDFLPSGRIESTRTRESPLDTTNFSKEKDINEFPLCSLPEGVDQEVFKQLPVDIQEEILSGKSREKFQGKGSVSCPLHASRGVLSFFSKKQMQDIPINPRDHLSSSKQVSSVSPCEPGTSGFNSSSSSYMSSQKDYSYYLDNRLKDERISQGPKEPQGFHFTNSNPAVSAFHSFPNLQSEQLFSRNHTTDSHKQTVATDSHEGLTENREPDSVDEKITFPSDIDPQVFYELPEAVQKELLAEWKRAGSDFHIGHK
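Pol iota at 10 nM preincubated 15 min with compounds at room temperature; reaction started with fluorescent substrate, 50 nM final. Fluorescence read kinetically at 0 and 10 min; buffer-only wells as negative control.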
Pol eta inh: qHTS for Inhibitors of Polymerase Eta; recombinant Pol eta, fluorescent DNA replication assay; Potency, µM (series often up to 114 µM), hits mostly inhibitors; hit rate 1.2% among 390,000
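Pol eta (10 nM) was preincubated with compounds for 15 min at room temperature, after which fluorescent replication substrate (50 nM final) was added to start the reaction. Fluorescence was read kinetically at 0 and 10 min.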
L3MBTL1 inh: qHTS Assay for the Inhibitors of L3MBTL1. Potency, µM (highest dose often 57.1 µM), hits mostly inhibitors. AlphaScreen L3MBTL1–H3K9me1 peptide binding. hit rate 0.66% among 230,000. Lethal(3)malignant brain tumor-like protein 1 (Homo sapiens), Q9Y468. AID 485360, 2010; note: nearly all actives have a fitted effect of over 60% in size
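L3MBTL1 (50 nM) pre-complexed 30 min with biotinylated H3(1-15)K9me1 peptide (75 nM), then compounds added for 30 min at room temperature; AlphaScreen streptavidin donor/nickel chelate acceptor beads (10 ug/mL final) read after 30 min dark incubation.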
Of the large screens only hits and unclear results are named; the others gave an inactive call. Calls come from the whole dose curve; as a rule, active = well fitted curve in the direction sought with a large enough effect; inconclusive = small, poorly fitted or top-dose-only effect, or another doubt; inactive = no such curve, though single readings can be large; an effect the other way counts as inactive or inconclusive.

Cc1cc(C)nc(NS(=O)(=O)c2ccc(NC(=O)c3cc(-c4ccccc4)nc4ccccc34)cc2)n1	Pol eta inh inconclusive
O=C(CN1C(=O)/C(=C/c2ccco2)SC1=S)Nc1ccc(O)c(C(=O)O)c1	POLK inh inconclusive, Pol beta inh 10µM, Pol eta inh inconclusive (no result: L3MBTL1 inh)
COc1ccccc1N1CCN(S(=O)(=O)CCNC(=O)C(C)Oc2ccccc2)CC1 (configuration not stated)	none (no result: POLK inh, Pol beta inh, POLI inh, L3MBTL1 inh)
COc1ccc(OC)c(NC(=O)CCc2c(C)nc3c(c(C)nn3C(C)(C)C)c2C)c1	none (no result: L3MBTL1 inh)
COC1(C)CCC2OC2(C)CCC2C1CC2(C)C (configuration not stated)	none (no result: Pol beta inh, POLI inh, Pol eta inh, L3MBTL1 inh)
COC(=O)c1sc(N)c(C(=O)OC)c1COC(=O)CNS(=O)(=O)c1ccc(C)c(C)c1	Pol beta inh inconclusive
Nc1nc(N)nc(-c2cc(Cl)ccc2Cl)n1	POLI inh 79.4µM (no result: Pol beta inh, L3MBTL1 inh)
CN(C)c1ccc(NC(=O)CSc2nnc(-c3ccco3)c(-c3ccco3)n2)cc1	none (no result: L3MBTL1 inh)
O=C(Nc1ccc(F)cc1F)c1cc2ccc3cccnc3c2[nH]1	Pol beta inh 18µM, POLI inh inconclusive (no result: L3MBTL1 inh)
COc1cc(/C=C/CO)ccc1O[C@@H]1O[C@H](CO)[C@@H](O)[C@H](O)[C@H]1O	none (no result: Pol beta inh, L3MBTL1 inh)
CCc1cccc(C)c1Nc1c(-c2ccc(SC)cc2)nc2sccn12	none (no result: L3MBTL1 inh)
O=C(O)c1cc2nccc(-c3ccco3)n2n1	POLK inh inconclusive, POLI inh inconclusive, Pol eta inh 17.8µM (no result: L3MBTL1 inh)
C/C(=N\Nc1nc(-c2cc(C)ccc2C)cs1)c1cc2ccccc2oc1=O	Pol beta inh 50µM
NC(=O)N/N=C/c1ccc(N2CCOCC2)s1	none
Cc1ccc(NC2=CC(=O)C(=O)c3ccccc32)cc1	Pol beta inh inconclusive, POLI inh 11.2µM, Pol eta inh 79.4µM, L3MBTL1 inh inconclusive
O=c1c(Cl)c(Cl)cnn1Cc1nnc(-c2ccccc2Br)o1	Pol beta inh 40µM, POLI inh inconclusive, Pol eta inh 79µM (no result: L3MBTL1 inh)
Cc1c(O)ccc(C(=O)CN2CCN(c3ccccc3F)CC2)c1O	none (no result: L3MBTL1 inh)
O=C(O)c1cc(N/N=C/c2ccc(OCc3ccccc3)cc2)ccc1Cl	Pol beta inh 50µM, L3MBTL1 inh inconclusive
COc1ccc(Br)cc1/C=C(\C(=O)O)c1ccc(S(=O)(=O)N2CCCCC2)s1	Pol eta inh inconclusive (no result: Pol beta inh)
Cc1ccc2nc(-c3ccc(NC(=O)CSc4ccccc4)cc3)[nH]c2c1	Pol beta inh 22µM, POLI inh 35µM
N#C/C(=C(/O)CSc1nnc(Cc2cccs2)n1C1CCCCC1)c1nc2ccccc2[nH]1	POLK inh inconclusive, Pol beta inh 18µM, POLI inh inconclusive, Pol eta inh 25µM
CCOC(=O)N1CCN(Cc2nc(-c3cccs3)no2)CC1	none
Cc1cc(/C=C/c2ccccc2)nc2ccccc12	none (no result: Pol beta inh, Pol eta inh, L3MBTL1 inh)
CN(C)/C=C1\C(=O)ON=C1c1ccccc1	none
O=C(CNC(=O)c1cccc(F)c1)N/N=C/c1cc(Br)ccc1OC(=O)/C=C/c1ccco1	Pol beta inh 35µM, POLI inh inconclusive, L3MBTL1 inh inconclusive
Cc1ccc(NC2=C(N3CCOCC3)C(=O)c3ccccc3C2=O)cc1	Pol beta inh 14.1µM, POLI inh 8.91µM, L3MBTL1 inh inconclusive
CCS(=O)(=O)N1CCC(n2c(C(F)(F)F)nc3cccnc32)CC1	Pol beta inh inconclusive (no result: L3MBTL1 inh)
